The source of these data is PubChem BioAssay.

Values without a mark were called inactive. For part of these data: Results with a measured potency or affinity are listed apart. The source made the active and inactive calls. Unless noted, no rule for the calls is given here.

The nature of assay [1]: antimalarial activity against Dd2 strain (AID 2302;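 active = growth inhibition above 50% at the single 2 µM test dose, taken to imply half-maximal potency below 2 µM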;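 also: 0% = DMSO untreated growth and 100% = chloroquine plus artemisinin killed control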). Particulars: P. falciparum Dd2 in RBCs, LDH growth readout, 72 h; at 2 µM; active compounds read high.
Assay [2] can be described thus: HepG2 cytotoxicity, primary screen, cytotoxicity control for P. falciparum antimalarial project, cell-based, ATP luminescence (AID 2303;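 active = inhibition above 50%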;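 also: 0% = DMSO wells and 100% = digitonin-killed cells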). Particulars: HepG2 viability, 24-48 h, at 10 µM, active compounds read high.
Assay [3] addresses L-lactate dehydrogenase (Plasmodium falciparum (isolate CDC / Honduras)) (UniProt Q27743). Nature of the assay: PfLDH activity inhibition – cell lysate, 3D7 strain, counter-screen for P. falciparum growth inhibition project (AID 2304).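 Also: 0% = vehicle and 100% = reference inhibitor.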 Particulars: P. falciparum 3D7 crude extract, LDH APAD/NBT absorbance; at 2 µM; active compounds read high. Background: A counterscreen serves to expose hits that act by an unwanted route or on another target.

Assay [4] can be described thus: inhibition of 3D7 malaria parasite growth – strain 3D7 (AID 2306).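 Also: 0% = DMSO wells and 100% = chloroquine plus artemisinin control wells.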 Particulars: P. falciparum 3D7 erythrocytic growth, LDH absorbance, 72 h; at 2 µM; active compounds read high.
Assay [5] concerns the target Calcium-dependent protein kinase 1 (Plasmodium falciparum (isolate 3D7)) (UniProt P62344). Nature of the assay: PfCDPK1 kinase inhibitors, biochemical, TCAMS library (AID 1159585; cut-off not given, nearly all actives have IC50 up to about 0.98 µM;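 also: inhibitors leave more ATP so luminescence rises with inhibition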). Particulars: recombinant PfCDPK1, Kinase-Glo ATP depletion luminescence.
Assay [6] addresses Plasmodium falciparum protein kinase 6 (PK6, PF3D7_1337100) (UniProt Q8IDW1). Put plainly: PfPK6 kinase inhibitors, biochemical, TCAMS library (AID 1159586). Particulars: recombinant PfPK6, Kinase-Glo ATP depletion luminescence. Background: Kinase-Glo measures the ATP left after a reaction by luminescence.
Assay [7] addresses Protein kinase 7 (PK7), Plasmodium falciparum 3D7 (PF3D7_0213400) (UniProt Q7YTF7). Nature of the assay: inhibition of Plasmodium PK7 catalytic activity – biochemical, TCAMS antimalarial set, Kinase-Glo luminescence (AID 1159587). Particulars: recombinant PfPK7, Kinase-Glo ATP depletion luminescence.
Assay [8] concerns the target Calcium-dependent protein kinase 4 (Plasmodium falciparum (isolate 3D7)) (UniProt Q8IBS5). Put plainly: PfCDPK4 kinase inhibitors, biochemical, TCAMS library (AID 1159588; cut-off not given, nearly all actives have IC50 up to about 0.91 µM). Particulars: recombinant PfCDPK4, Kinase-Glo ATP depletion luminescence.

Sequence of L-lactate dehydrogenase (Plasmodium falciparum (isolate CDC / Honduras)) (Q27743 whole entry, looked up): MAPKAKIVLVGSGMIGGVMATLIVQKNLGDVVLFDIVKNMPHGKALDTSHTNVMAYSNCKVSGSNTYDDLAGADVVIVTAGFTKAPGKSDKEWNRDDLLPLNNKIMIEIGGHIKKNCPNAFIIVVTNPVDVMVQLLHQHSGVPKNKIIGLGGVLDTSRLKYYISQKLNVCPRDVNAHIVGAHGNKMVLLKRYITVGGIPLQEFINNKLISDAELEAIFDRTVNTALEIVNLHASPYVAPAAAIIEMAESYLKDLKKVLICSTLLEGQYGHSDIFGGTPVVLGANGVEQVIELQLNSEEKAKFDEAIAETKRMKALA
Sequence of Calcium-dependent protein kinase 1 (Plasmodium falciparum (isolate 3D7)) (P62344 whole entry, looked up): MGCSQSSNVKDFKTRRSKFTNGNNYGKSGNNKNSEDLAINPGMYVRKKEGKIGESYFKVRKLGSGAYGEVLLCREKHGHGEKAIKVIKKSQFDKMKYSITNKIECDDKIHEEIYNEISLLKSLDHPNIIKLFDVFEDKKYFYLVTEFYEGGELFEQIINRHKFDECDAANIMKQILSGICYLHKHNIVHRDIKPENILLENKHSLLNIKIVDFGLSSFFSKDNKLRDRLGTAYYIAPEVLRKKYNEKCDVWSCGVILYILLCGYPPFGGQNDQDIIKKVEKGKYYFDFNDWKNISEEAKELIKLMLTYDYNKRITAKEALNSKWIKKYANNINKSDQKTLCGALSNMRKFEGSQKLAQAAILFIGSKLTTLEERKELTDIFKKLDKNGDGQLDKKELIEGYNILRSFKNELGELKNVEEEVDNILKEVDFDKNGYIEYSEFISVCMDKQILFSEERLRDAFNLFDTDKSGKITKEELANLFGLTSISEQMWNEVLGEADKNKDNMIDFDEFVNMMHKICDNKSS
Sequence of Plasmodium falciparum protein kinase 6 (PK6, PF3D7_1337100) (Q8IDW1 1-305): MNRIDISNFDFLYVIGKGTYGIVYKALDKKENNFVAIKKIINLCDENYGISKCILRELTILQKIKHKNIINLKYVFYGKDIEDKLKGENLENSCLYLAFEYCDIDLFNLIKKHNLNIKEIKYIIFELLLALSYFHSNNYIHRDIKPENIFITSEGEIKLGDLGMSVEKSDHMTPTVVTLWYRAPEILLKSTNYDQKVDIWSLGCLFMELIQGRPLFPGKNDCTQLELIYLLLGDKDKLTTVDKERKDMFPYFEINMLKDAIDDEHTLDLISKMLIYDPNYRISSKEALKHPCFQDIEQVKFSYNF
Sequence of Calcium-dependent protein kinase 4 (Plasmodium falciparum (isolate 3D7)) (Q8IBS5 whole entry, looked up): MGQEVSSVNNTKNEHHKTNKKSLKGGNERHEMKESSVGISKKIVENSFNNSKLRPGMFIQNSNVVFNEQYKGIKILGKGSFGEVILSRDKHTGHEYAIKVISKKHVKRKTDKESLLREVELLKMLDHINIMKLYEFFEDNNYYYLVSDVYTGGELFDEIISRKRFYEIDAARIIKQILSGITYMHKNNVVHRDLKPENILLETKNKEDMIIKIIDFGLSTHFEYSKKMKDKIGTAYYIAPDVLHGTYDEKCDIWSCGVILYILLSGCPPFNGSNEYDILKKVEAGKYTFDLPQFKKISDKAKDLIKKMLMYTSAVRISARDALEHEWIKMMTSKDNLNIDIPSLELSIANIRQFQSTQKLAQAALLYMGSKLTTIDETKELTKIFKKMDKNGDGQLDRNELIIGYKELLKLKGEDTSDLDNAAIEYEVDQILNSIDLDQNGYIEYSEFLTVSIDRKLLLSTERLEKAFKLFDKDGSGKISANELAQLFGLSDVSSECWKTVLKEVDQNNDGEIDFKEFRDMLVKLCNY
Sequence of Protein kinase 7 (PK7), Plasmodium falciparum 3D7 (PF3D7_0213400) (Q7YTF7 1-343): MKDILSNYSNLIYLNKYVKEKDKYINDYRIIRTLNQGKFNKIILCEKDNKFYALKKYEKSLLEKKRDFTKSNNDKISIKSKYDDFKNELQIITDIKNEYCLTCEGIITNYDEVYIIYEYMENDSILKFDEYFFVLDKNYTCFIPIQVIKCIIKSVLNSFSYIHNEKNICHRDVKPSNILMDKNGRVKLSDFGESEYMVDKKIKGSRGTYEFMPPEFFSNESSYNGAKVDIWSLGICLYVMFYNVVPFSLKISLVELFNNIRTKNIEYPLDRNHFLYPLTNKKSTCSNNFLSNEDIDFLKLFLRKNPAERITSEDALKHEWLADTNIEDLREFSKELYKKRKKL

On to `COc1ccc2nc3cc(Cl)ccc3c(NCCCCNc3c4ccc(Cl)cc4nc4ccc(OC)cc34)c2c1`, for which the growth inhibition in assay [1] and in assay [4] was 99% (active) each time. The inhibition in assay [2] was 20%; in assay [3] it was 6%. Also, the result in assay [5], in assay [6], in assay [7] and in assay [8] was inactive.
As for `NOCCCCOc1ccc(Br)cc1`, the results for the growth inhibition in assay [1] and in assay [4] were -1% and 99% (active), respectively. The inhibition in assay [2] is 0%; in assay [3], -2%. The outcome in assay [5], in assay [6], in assay [7] and in assay [8] was inactive.
As for `COc1cc(C)ccc1N1CCN(CCCCNC(=O)c2ccc(NC(=O)c3ccc(Cl)cc3)cc2)CC1`, the growth inhibition was 31% in assay [1] and 99% (active) in assay [4]. In addition, the inhibition in assay [2] is 30%; in assay [3], 4%. Moreover, the outcome in assay [5], in assay [6], in assay [7] and in assay [8] was inactive.
On to `COc1cc2c(C3CCN(CC4CCC(NC(=O)/C=C/c5ccc(Cl)c(Cl)c5)CC4)CC3)c[nH]c2cn1` (stereo not drawn), for which the values for the growth inhibition in assay [1] and in assay [4] were 100% (active) and 101% (active), respectively. Besides, the inhibition in assay [2] was 44%; in assay [3] it was -5%. The outcome in assay [5], in assay [6], in assay [7] and in assay [8] was inactive.
For the compound `Cc1cc(Cl)c(Cl)cc1NC(=O)Nc1cccc(C(F)(F)F)c1`, the growth inhibition in assay [1] is 99% (active); in assay [4], 93% (active). Moreover, the inhibition in assay [2] is 1%; in assay [3], -1%. For the same compound, the result in assay [5], in assay [6], in assay [7] and in assay [8] was inactive.
For the compound `CC(=O)Nc1ccc(CN(C)C2CCN(c3cc(NC(=O)c4cccc(C)c4)ccn3)CC2)cc1`, the results for the growth inhibition in assay [1] and in assay [4] were 13% and 94% (active), respectively. The inhibition is -2% in assay [2] and -1% in assay [3]. Besides, the outcome in assay [5], in assay [6], in assay [7] and in assay [8] was inactive.
As for `COc1cc2nc(Cl)nc(Nc3ccncc3)c2cc1OC`, the growth inhibition in assay [1] is 33%; in assay [4], 86% (active). The inhibition was 11% in assay [2] and -2% in assay [3]. Also, the outcome in assay [5], in assay [6], in assay [7] and in assay [8] was inactive.
`Nc1ncc(-c2ccc3nccc(-c4ccncc4)c3c2)cc1S(=O)(=O)N1CCOCC1`: the growth inhibition was 99% (active) in assay [1] and 100% (active) in assay [4]. Moreover, the inhibition is 39% in assay [2] and -1% in assay [3]. Further, the outcome in assay [5], in assay [6], in assay [7] and in assay [8] was inactive.
`CC(C)c1ccc(NC(=O)c2ccc(C(=O)NC3CCN(CC4CCCCC4)CC3)cc2)cc1`: the growth inhibition was 5% in assay [1] and 98% (active) in assay [4]. The inhibition in assay [2] is 34%; in assay [3] it was -2%. Moreover, the result in assay [5], in assay [6], in assay [7] and in assay [8] was inactive.
In the case of `Cc1[nH]c(C)c(-c2ccc(-c3ccccc3F)nc2)c(=O)c1Cl`, the growth inhibition in assay [1] and in assay [4] was 97% (active) each time. For the same compound, the inhibition in assay [2] is 7%; in assay [3], 6%. Also, the outcome in assay [5], in assay [6], in assay [7] and in assay [8] was inactive.
As for `COc1ccccc1C1CCN(C2CCC(NC(=O)/C=C/c3cccc(Cl)c3F)CC2)CC1` (stereo not drawn), the growth inhibition in assay [1] was 19%; in assay [4], 96% (active). Besides, the values for the inhibition in assay [2] and in assay [3] were 50% (active) and -4%, respectively. Moreover, the result in assay [5], in assay [6], in assay [7] and in assay [8] was inactive.
With `O=C(CCN1C(=O)c2ccccc2C1=O)N1CCN(CC=Cc2ccccc2)CC1`, the growth inhibition in assay [1] was 3%; in assay [4] it was 87% (active). The inhibition was 10% in assay [2] and -1% in assay [3]. Besides, the outcome in assay [5], in assay [6], in assay [7] and in assay [8] was inactive.
Turning to `O=C(CCCc1ccccc1)Nc1cccc(N2CCC(N3CCN(c4ccccc4O)CC3)CC2)c1`, the growth inhibition was 41% in assay [1] and 98% (active) in assay [4]. The results for the inhibition in assay [2] and in assay [3] were 31% and -1%, respectively. Further, the result in assay [5], in assay [6], in assay [7] and in assay [8] was inactive.
Consider `O=C(Nc1ccc2oc(-c3ccc(Cl)cc3Cl)nc2c1)c1ccc([N+](=O)[O-])o1`, for which the growth inhibition in assay [1] is 78% (active); in assay [4] it was 95% (active). Also, the inhibition is 39% in assay [2] and 3% in assay [3]. The result in assay [5], in assay [6], in assay [7] and in assay [8] was inactive.
For the compound `Cc1cc(N(C)C2CCN(CC3CCCCC3)C2)nc(Nc2ccc(Cl)cc2)n1` (stereo not drawn), the growth inhibition in assay [1] was 35%; in assay [4], 98% (active). Moreover, the inhibition in assay [2] is -3%; in assay [3] it was -5%. Besides, the result in assay [5], in assay [6], in assay [7] and in assay [8] was inactive.
In the case of `CN1CC[C@@H](Oc2cc(CNC(=O)c3ccc(-c4ccc(Cl)cc4)s3)ccc2C(F)(F)F)C1`, the growth inhibition in assay [1] was 64% (active); in assay [4], 93% (active). Also, the values for the inhibition in assay [2] and in assay [3] were 40% and 2%, respectively. The result in assay [5], in assay [6], in assay [7] and in assay [8] was inactive.
`O=C(Nc1cccc(CN2CCCN(Cc3ccc(O)cc3)CC2)c1)c1cc2ccccc2o1`: the growth inhibition in assay [1] was 62% (active); in assay [4], 95% (active). Further, the figures for the inhibition in assay [2] and in assay [3] were 10% and 0%, respectively. In addition, the result in assay [5], in assay [6], in assay [7] and in assay [8] was inactive.
Take `CC1(C)[C@H]2CC[C@@H](CNc3nc(NCCc4cnc[nH]4)nc(Nc4ccc(Oc5ccccc5)cc4)n3)[C@@H]1C2`: the results for the growth inhibition in assay [1] and in assay [4] were 86% (active) and 99% (active), respectively. The inhibition in assay [2] is 2%; in assay [3] it was 3%. Besides, the result in assay [5], in assay [6], in assay [7] and in assay [8] was inactive.
For the compound `CO/C(=C\C=C\c1cc2cc(Cl)c(Cl)cc2[nH]1)C(=O)NCCCN1CCN(c2cccc(CCCO)c2)CC1`, the growth inhibition in assay [1] is 36%; in assay [4], 90% (active). In addition, the inhibition is 66% (active) in assay [2] and 3% in assay [3]. The result in assay [5], in assay [6], in assay [7] and in assay [8] was inactive.
Regarding `COc1ccc(NC(=O)CCNc2ccnc(NCCc3ccc(F)cc3)n2)cc1`, the growth inhibition in assay [1] is 5%; in assay [4], 94% (active). The inhibition in assay [2] is 4%; in assay [3], -3%. Moreover, the outcome in assay [5], in assay [6], in assay [7] and in assay [8] was inactive.
As for `N#Cc1ccc(N2CCN(C(=O)c3cccc(-c4noc(C(F)(F)F)n4)c3)CC2)nc1`, the results for the growth inhibition in assay [1] and in assay [4] were 58% (active) and 84% (active), respectively. Besides, the inhibition in assay [2] was 18%; in assay [3], 3%. Further, the outcome in assay [5], in assay [6], in assay [7] and in assay [8] was inactive.

As a reminder, the inhibition is the drop in the measured response relative to a control, in per cent.
